The whole screen tested about 200,000 compounds, of which about 4,500 (2.2%) were called active. Not shown: some 12% with an inconclusive outcome. Calls come from the whole dose curve; as a rule, active = well fitted inhibition curve with a large enough effect; inconclusive = small, poorly fitted or top-dose-only effect, or effect the other way; inactive = flat fitted curve, though single readings scatter. The sample as a whole holds a higher share of actives than the screen did.
The compounds below were run against Cruzipain (Trypanosoma cruzi) (UniProt P25779) (assay: qHTS Assay for Promiscuous and Specific Inhibitors of Cruzain (without detergent)). Conditions: purified cruzain, Z-FR-AMC fluorescence, no detergent.
Cruzipain (Trypanosoma cruzi), sequence (P25779 123-467 limits assumed): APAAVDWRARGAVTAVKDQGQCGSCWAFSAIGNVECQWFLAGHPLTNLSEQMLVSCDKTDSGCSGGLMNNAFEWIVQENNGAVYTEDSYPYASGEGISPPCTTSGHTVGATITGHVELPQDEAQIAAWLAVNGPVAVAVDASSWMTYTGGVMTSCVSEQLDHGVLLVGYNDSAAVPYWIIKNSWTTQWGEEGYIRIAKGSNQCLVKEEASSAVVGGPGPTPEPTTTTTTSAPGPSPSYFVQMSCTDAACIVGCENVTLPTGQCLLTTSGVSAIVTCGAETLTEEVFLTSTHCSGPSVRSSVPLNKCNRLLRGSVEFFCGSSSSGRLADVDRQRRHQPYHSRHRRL
Method in brief: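 Purified cruzain at 1.5 nM, pre-incubated 15 min with compound at room temperature in 100 mM sodium acetate pH 5.5, 5 mM DTT, 0.00005% Triton X-100. Reaction started with 2 uM Z-FR-AMC; AMC fluorescence increase over 60 s gives rate.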
Note: nearly all actives have a fitted effect of over 40% in size.
Potency is the fitted concentration of half-maximal effect.
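Throughout, for max response, negative = inhibition: plate controls were enzyme without inhibitor for no effect and buffer without enzyme for full effect.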

Structure (SMILES) | max response, negative = inhibition | Potency
CCOc1ccc(-n2c(SCC(=O)NCc3ccccc3)nc3n[nH]c(C)c3c2=N)cc1 | 6.06% (inactive) | 
Cc1ccc(CNC(=O)CCc2c(C)nc3nc(CNC(=O)OC(C)(C)C)nn3c2C)cc1 | 11.1% (inactive) | 
O=C(NCCc1ccccc1)c1ccc(OCCOc2ccccc2)cc1 |  | 20 µM (active)
O=C(NCCS(=O)(=O)N1CCN(c2ccc(F)cc2)CC1)c1ccccc1Br | -13% (inactive) | 
Cc1nn(CC(=O)O)c(=O)c2cc3cc(F)ccc3n12 | -12.5% (inactive) | 
CCOC(=O)C1CCCN(C(=O)c2ccc(-n3ccc4ccccc43)s2)C1 (configuration not stated) | 13.4% (inactive) | 
Cc1ccc(NC(=O)CSc2nc3c(c(=O)[nH]2)CN(Cc2ccc4c(c2)OCO4)CC3)cc1C | -8.7% (inactive) | 
CCCN(CCC)CCNC(=O)Cn1cnc2sc(C)c(S(=O)(=O)N3CCC(C)CC3)c2c1=O | -2.05% (inactive) | 
COc1ccccc1CNC(=O)NCc1noc2ccc(C)cc12 | -3.84% (inactive) | 
Cc1ccccc1CN1C(=O)c2ccccc2Sc2ccc(C(=O)NCCCN3CCOCC3)cc21 | -3.52% (inactive) | 
Cc1ccc(Cc2nc3ccccc3nc2SCC(=O)Nc2cccc(C(F)(F)F)c2)cc1 | -25% (inactive) | 
Cc1ccc(S(=O)(=O)N2CC(=O)Nc3ccccc32)cc1C | 2.47% (inactive) | 
O=C(c1ccco1)n1nc(-c2ccc(Cl)cc2)nc1NCc1ccccc1 | 14.9% (inactive) | 
CN(C)c1ccnc(Oc2ccc(F)cc2)c1C#N | -8.17% (inactive) | 
CCCCOc1ccc(NC(=O)c2cc3c(n(-c4ccc(Cl)cc4)c2=O)CCCC3=O)cc1 | 7.21% (inactive) | 
COC(=O)c1c(NC(=O)CN2CCN(S(=O)(=O)c3ccccc3[N+](=O)[O-])CC2)sc2c1CCC(C)C2 (configuration not stated) |  | 10 µM (active)
CCn1c(C(=O)Nc2cc(Cl)ccc2C)cc2sc(Cl)cc21 | 4.79% (inactive) | 
CN(C)c1ccc(NC(=S)N(CCc2ccccc2)C2CC(=O)N(c3c(Cl)cccc3Cl)C2=O)cc1 (configuration not stated) |  | 15.8 µM (active)
O=C(NC1CC(=O)N(c2ccc(F)cc2)C1)c1cccs1 (configuration not stated) | 8.85% (inactive) | 
COc1ccccc1NC(=O)CN1C(=O)c2ccccc2Sc2ccc(C(=O)N3CCCC3)cc21 | 4.29% (inactive) | 
O=C(Nc1ccc2c(c1)OCO2)c1ccc(N2C(=O)c3ccccc3C2=O)cc1 |  | 6.31 µM (active)
Cc1ccc(C(=O)NNC(=O)c2cc3cc4ccccc4nc3s2)cc1 |  | 15.8 µM (active)

Structure (SMILES) | max response, negative = inhibition | Potency
Cc1ccc2oc3c(c(=O)c2c1)C(c1ccc(O)cc1)N(Cc1ccc2c(c1)OCO2)C3=O (configuration not stated) | 3.18% (inactive) | 
O=C(Nc1nncs1)c1cccc(S(=O)(=O)N2CCCCC2)c1 | 0.0572% (inactive) | 
CCOc1cccc(NC(=O)c2ccc(F)c(S(=O)(=O)N(CC)c3cccc(C)c3)c2)c1 | -18% (inactive) | 
O=C(Cn1ncn2nc(-c3cccs3)cc2c1=O)NCc1cccc(Br)c1 | -9.74% (inactive) | 
CCCC12CN3CC(CCC)(CN(C1)C3c1c[nH]c3ccc(OC)cc13)C2=O (configuration not stated) | 15.7% (inactive) | 
CC(C)CN(C(=O)c1cccc(S(=O)(=O)N2CCCCC2)c1)C1CCS(=O)(=O)C1 (configuration not stated) | 5.95% (inactive) | 
Cc1cc(C)cc(OCc2nnc(SCC(=O)Nc3ccccc3)o2)c1 | 4.82% (inactive) | 
COc1ccc(C)cc1Nc1nc(-c2c(C)[nH]c3ccccc23)cs1 |  | 25.1 µM (active)
COc1ccc(CNC(=O)c2ccc3c(c2)nc2n3CCOC2)c(OC)c1 | -7.25% (inactive) | 
CCCc1ccc(OCc2ccc(C(=O)N/N=C/c3cccc([N+](=O)[O-])c3)o2)c(OC)c1 |  | 6.31 µM (active)
Cc1nn(CC(=O)NCCc2ccccc2)c(=O)c2c1sc1ccccc12 | -12% (inactive) | 
COc1ccc(C2CC(=O)n3c(nc4ccccc43)S2)cc1OC (configuration not stated) | 0.892% (inactive) | 
Cc1ccc2nc(COc3ccccc3NC(=O)Nc3ccc(F)c(Cl)c3)cc(=O)n2c1 | 4.26% (inactive) | 
Cc1ccc(CCNC(=O)c2ccc(CNS(=O)(=O)c3ccc(C)cc3)cc2)cc1 | -23% (inactive) | 
Cc1ccccc1-c1nc(CS(=O)(=O)CC(=O)Nc2cc(Cl)cc(Cl)c2)c(C)o1 | -28.1% (inactive) | 
CCOc1ccc(/C=N/NC(N)=S)cc1 | -8.04% (inactive) | 
N#Cc1nc(/C=C/c2ccc(F)cc2)oc1NC1CCCCC1 | -7.33% (inactive) | 
COc1ccc(Cc2nnc(NC(=O)Cc3cccs3)s2)cc1 |  | 20 µM (active)
CCOc1ccccc1NC(=O)CCc1ccc(C)o1 | 8.1% (inactive) | 
Cc1cc(C)cc(NS(=O)(=O)c2cc3c(cc2C)NC(=O)CO3)c1 | 6.94% (inactive) | 
COc1ccc(CCNC(=O)c2cnc3sc(N4CCCCCC4)nn3c2=O)cc1OC | 2.6% (inactive) | 
COc1ccc(C(=O)Nc2ccc(-n3nncc3-c3ccccc3)cc2)cc1OC | 25.3% (inactive) | 

Structure (SMILES) | max response, negative = inhibition | Potency
CCOC(=O)C1=C(C)NC(C)=C(C(=O)OCC)C1c1ccccn1 | 6.72% (inactive) | 
O=C(Nc1cccc(F)c1)c1ccc(S(=O)(=O)N2CCCC2)cc1 | 6.1% (inactive) | 
COc1ccccc1CN1CCC(CNC(=O)c2cnn(-c3cccc(Cl)c3)c2C2CCN(C(=O)OC(C)(C)C)CC2)CC1 | 4.5% (inactive) | 
CCCS(=O)(=O)c1ncc(Cl)c(C(=O)Nc2scc(-c3ccccc3)c2C(=O)OCC)n1 | -26.6% (inactive) | 
c1ccc2sc(SCCSc3nc4ccccc4s3)nc2c1 | -3.12% (inactive) | 
CCCCOc1ccc(CN2C(=O)C(=O)c3cc(Br)cc(C)c32)cc1OC | -26.4% (inactive) | 
Cc1ccccc1OC/C(O)=C(\C#N)c1nc2ccccc2[nH]1 |  | 20 µM (active)
COc1cc2c(cc1O)C(SC)=NC(C)(C)C2 | -12.8% (inactive) | 
CC(C)c1cc(C(N)=O)c(NC(=O)c2cccc(COc3ccc(Br)cc3)c2)s1 |  | 5.01 µM (active)
COc1cccc(NC(=O)C(C)Oc2ccccc2)c1 (configuration not stated) | 2.56% (inactive) | 
Oc1c(C(c2ccc(F)cc2)N2CCN(Cc3ccccc3)CC2)sc2nc(-c3ccco3)nn12 (configuration not stated) | 1.08% (inactive) | 
CCOC(=O)c1c(NC(=O)COc2cc(C)ccc2C(C)C)sc(C)c1C | 8.07% (inactive) | 
Cc1ccc(-c2nc(-c3cccnc3)sc2CC(=O)Nc2ccc(C)c(Cl)c2)cc1 |  | 25.1 µM (active)
O=C(Cn1ncc2c3ccccc3n(Cc3ccccc3)c2c1=O)NCc1ccccn1 | 20.3% (inactive) | 
CCN(CC)S(=O)(=O)c1ccc2c(c1)N(CC(=O)NCc1ccccc1)C(=O)CS2 | 1.54% (inactive) | 
CCOC(=O)c1ccc(NC(=O)CCn2c(=O)oc3ccccc32)cc1 | -3.92% (inactive) | 
Cc1cc(C)c2oc(-c3cccc(NC(=O)c4cccc(F)c4)c3C)nc2c1 | -10.4% (inactive) | 
COc1cccc(NC(=S)NCCCN2CCOCC2)c1 | 9.47% (inactive) | 
O=C(Nc1nc(-c2ccc3c(c2)OCO3)cs1)c1ccncc1 | -29.2% (inactive) | 
CCSc1nnc2c(n1)OC(c1ccc(OCC(=O)O)cc1)Nc1ccccc1-2 (configuration not stated) | -6.38% (inactive) | 
COc1cc(Br)cc2cc(S(=O)(=O)c3ccccc3)c(=O)oc12 | -12.9% (inactive) | 
CCn1c(C)nc2cc(C(=O)NNS(=O)(=O)c3ccc(C)cc3C)ccc21 | 9.43% (inactive) | 

Structure (SMILES) | max response, negative = inhibition | Potency
COC(=O)c1sccc1NC(=O)c1cc(OC)c(OC)c(OC)c1 | 13.7% (inactive) | 
COc1ccc(/C=N/NC(=O)c2ccc(Cl)cc2)cc1COC(C)=O | 7.25% (inactive) | 
Cc1cccc(NC(=O)COc2ccccc2C)n1 | 10.4% (inactive) | 
Cc1cc(C(=O)OCC(=O)N2c3ccccc3NC(=O)C2(C)C)c(C)n1-c1ccccc1 | -5.2% (inactive) | 
Cc1ccc(NC(=S)N/N=C2/CCCc3c(C)cc(C)cc32)cc1 |  | 31.6 µM (active)
O=C1CN(C(=O)Nc2ccccc2C(F)(F)F)C(c2ccccc2)c2c(sc3c2CCCC3)N1 (configuration not stated) | -8.71% (inactive) | 
Oc1ccc(-c2nc3ccc(Cl)cn3c2Nc2ccc3c(c2)OCO3)cc1 | -3.92% (inactive) | 
O=C1N(Cc2ccc3c(c2)OCO3)c2ccccc2C1(O)c1c[nH]c2ccccc12 (configuration not stated) |  | 15.8 µM (active)
CCN(c1ncnc2c1cnn2-c1ccc(C)cc1)C1CCCCC1 | 2.47% (inactive) | 
Cc1ccc(CCNC(=O)Cn2c(-c3cccs3)cc3cc(F)ccc32)cc1 |  | 15.8 µM (active)
Cc1cccc(NC(c2cccc(F)c2)c2ccc3ccc(C)nc3c2O)n1 (configuration not stated) | 9.47% (inactive) | 
O=C(COc1ccc(Cl)cc1)Nc1ccccc1OCc1cc(=O)n2ccccc2n1 | -0.406% (inactive) | 
COc1ccc(-c2cc(NCc3ccc(F)cc3)n3cnnc3n2)cc1 | 6.65% (inactive) | 
COc1ccc(-c2csc(NC(=O)CCCc3cccs3)n2)cc1 |  | 10 µM (active)
O=C(Nc1ccc(Cl)c(Cl)c1)N1CC=C(c2ccccc2)CC1 |  | 31.6 µM (active)
COc1ccc(C(=O)CSc2nnc(NC(=O)C3CC(=O)N(c4cccc(OC)c4)C3)s2)cc1 (configuration not stated) | -5.43% (inactive) | 
Cc1ccc(-c2c3c(=O)n(C)c(=O)n(C)c3cn2-c2ccccc2O)cc1 | 12.7% (inactive) | 
O=C(Cn1c(=O)nc(-c2ccccc2)c2cc(Cl)ccc21)NCc1ccc(Cl)cc1 | -1.57% (inactive) | 
Clc1ccccc1SCc1nc2ccccc2[nH]1 | -0.47% (inactive) | 
CCOC(=O)c1ccc(NC(=O)CC2C(=O)N(c3cccc(OC)c3)C(=O)N2C2CCCCC2)cc1 (configuration not stated) | -1.66% (inactive) | 
COc1ccc(Cn2c(C(=O)O)c(CNCCc3cccs3)c3ccc(OC)cc32)cc1 | -3.19% (inactive) | 

Source: PubChem BioAssay AID1476 (National Center for Advancing Translational Sciences (NCATS), 2009)
